Measurements from paper PMC4336329 (PLoS ONE, 2015).
Hit rate of the full screen: of about 310,000 compounds, about 14,000 (4.5%) showed an effect of 50% or more. The effect is printed as a negative number. Shown is part of a subset that was picked to be rich in strong results.

biological target: human ether-à-go-go-related gene (hERG) potassium channel (human, UniProt Q12809); test: primary screen, population patch clamp on CHO cells stably expressing hERG; higher = less effect of the substance
Sequence (Q12809 whole entry, looked up): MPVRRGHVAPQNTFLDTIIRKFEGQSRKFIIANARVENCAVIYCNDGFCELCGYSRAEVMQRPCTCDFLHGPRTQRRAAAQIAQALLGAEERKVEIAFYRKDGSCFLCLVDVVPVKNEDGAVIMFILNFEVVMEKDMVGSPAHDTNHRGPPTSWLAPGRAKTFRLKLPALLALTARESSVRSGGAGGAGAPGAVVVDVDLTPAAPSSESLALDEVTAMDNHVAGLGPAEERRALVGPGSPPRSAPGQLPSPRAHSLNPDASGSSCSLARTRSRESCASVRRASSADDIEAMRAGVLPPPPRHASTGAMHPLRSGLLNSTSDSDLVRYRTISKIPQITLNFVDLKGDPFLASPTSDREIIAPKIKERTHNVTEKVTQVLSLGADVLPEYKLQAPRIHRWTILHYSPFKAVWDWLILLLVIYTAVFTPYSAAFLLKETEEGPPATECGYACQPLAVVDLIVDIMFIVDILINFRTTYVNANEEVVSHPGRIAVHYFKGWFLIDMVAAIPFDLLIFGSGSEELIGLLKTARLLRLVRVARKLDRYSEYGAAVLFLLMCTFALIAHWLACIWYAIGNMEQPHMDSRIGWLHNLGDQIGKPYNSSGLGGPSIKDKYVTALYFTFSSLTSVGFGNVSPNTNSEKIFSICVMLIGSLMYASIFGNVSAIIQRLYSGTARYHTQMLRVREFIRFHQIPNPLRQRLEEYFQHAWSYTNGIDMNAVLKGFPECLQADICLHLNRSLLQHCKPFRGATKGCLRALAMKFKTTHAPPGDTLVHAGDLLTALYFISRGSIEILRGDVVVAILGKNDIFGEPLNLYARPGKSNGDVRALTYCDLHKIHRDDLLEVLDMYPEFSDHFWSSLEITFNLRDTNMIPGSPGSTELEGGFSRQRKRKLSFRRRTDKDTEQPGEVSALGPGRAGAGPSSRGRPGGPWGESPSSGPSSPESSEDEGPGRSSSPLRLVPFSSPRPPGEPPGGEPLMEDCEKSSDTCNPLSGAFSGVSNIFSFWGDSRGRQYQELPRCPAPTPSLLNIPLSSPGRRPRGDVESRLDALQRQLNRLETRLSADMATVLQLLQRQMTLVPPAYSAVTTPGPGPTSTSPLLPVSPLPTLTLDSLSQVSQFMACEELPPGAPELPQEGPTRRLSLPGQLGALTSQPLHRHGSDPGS
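Also: peak tail current of the secondary pulse compared with the same well before compound.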

Compared with `O=C(Nc1ccccc1F)c1ccccc1-c1ccc(C(F)(F)F)cc1`, `O=C(COc1ccc(Br)cc1CO)Nc1ccccc1F` is higher in “hERG current change (%, negative = inhibition) at 10uM” value: -5.12% for the first, -2.36% for the second.

Compared with `Nc1nonc1-n1nnc(C(=O)N/N=C/c2cccc(Cl)c2)c1CN1CCCCCC1`, `Nc1nonc1-n1nnc(C(=O)N/N=C/c2cccc(O)c2)c1CN1CCCC1` is lower in “hERG current change (%, negative = inhibition) at 10uM” value: 18.4% for the first, 7.84% for the second.

Compared with `CN1CCN(Cc2c(C(=O)N/N=C/c3cccc(Br)c3)nnn2-c2nonc2N)CC1`, `CCc1ccc(/C=N/NC(=O)c2nnn(-c3nonc3N)c2CN2CCOCC2)cc1` is higher in “hERG current change (%, negative = inhibition) at 10uM” value: -74.8% for the first, -11.6% for the second.

First: CC(C)c1ccc(/C=N/NC(=O)c2nnn(-c3nonc3N)c2CN2CCOCC2)cc1
Second: CC1CCN(Cc2c(C(=O)N/N=C/c3ccc(C(C)C)cc3)nnn2-c2nonc2N)CC1
The “hERG current change (%, negative = inhibition) at 10uM” value of the first is lower: -56.6% for the first, 20.2% for the second.

Going from `O=C1NC(=O)C(=Cc2ccc3c(c2)OCO3)C(=O)N1` to `CN(C)CCN(C(=O)CN1C(=O)c2ccccc2C1=O)c1nc2cc3c(cc2s1)OCO3.Cl`, the “hERG current change (%, negative = inhibition) at 10uM” value falls from 15.3% to -57%.

Going from `CC1CN(C(=O)COC(=O)c2ccc(O)cc2)CC(C)O1` (centres unmarked) to `CCOC(=O)CSC1=NC(=O)/C(=C\c2ccc(OC(C)=O)cc2)S1`, the “hERG current change (%, negative = inhibition) at 10uM” value falls from 17.4% to 13.1%.

First: O=C(NCCCNC(=O)C(F)(F)C(F)F)C(F)(F)C(F)F
Second: CC(C)(C)OC(=O)NCCCC[C@H](NC(=O)c1nc[nH]c1C(=O)NC(c1ccccc1)c1ccccc1)C(=O)OC(C)(C)C
The “hERG current change (%, negative = inhibition) at 10uM” value of the first is lower: 6.91% for the first, 8.48% for the second.

Compared with `Brc1cccc(Cn2c(-c3cncs3)nc3ccccc32)c1`, `CSc1nnc(CNC(=O)c2ccccc2)n1-c1cccc(C)c1` is higher in “hERG current change (%, negative = inhibition) at 10uM” value: -10.5% for the first, -6.07% for the second.

Compared with `COc1ccccc1/C=C/C(=O)NC1CC2CCC1C2` (centres unmarked), `O=C(/C=C/c1ccccc1)NC1CC2CCC1C2` (centres unmarked) is higher in “hERG current change (%, negative = inhibition) at 10uM” value: -3.53% for the first, 5.72% for the second.

Compared with `O=C(/C=C/c1cccc([N+](=O)[O-])c1)NC1CC2CCC1C2` (centres unmarked), `O=C(/C=C/c1ccc([N+](=O)[O-])cc1)NC1CC2CCC1C2` (centres unmarked) is lower in “hERG current change (%, negative = inhibition) at 10uM” value: -24.7% for the first, -67.8% for the second.

Going from `O=C(CSCc1ccc([N+](=O)[O-])cc1)NC1CC2CCC1C2` (centres unmarked) to `O=C(/C=C/c1ccc(Cl)cc1)NC1CC2CCC1C2` (centres unmarked), the “hERG current change (%, negative = inhibition) at 10uM” value falls from -15.3% to -53.1%.

Going from `CCOc1ccc(NC(=O)CN2C(=O)COc3ccc(Cl)cc32)cc1` to `CCCOP(=O)(c1ccc(N(C)C)cc1)C(O)c1cc(OC)ccc1OC` (centres unmarked), the “hERG current change (%, negative = inhibition) at 10uM” value falls from 0.412% to 0.331%.

Compared with `CN(C)C=O.Oc1cccc2c(NC(=S)Nc3ccc(OC(F)F)cc3)cccc12`, `CCN1CCN(C(=O)c2ccccc2N(Cc2ccccc2)S(=O)(=O)c2ccc(OC)cc2)CC1` is lower in “hERG current change (%, negative = inhibition) at 10uM” value: -49.5% for the first, -73.1% for the second.

Compared with `CCn1ncc(S(=O)(=O)Nc2cccnc2)c1C`, `CCN1CCN(C(=O)c2ccccc2N(C)S(=O)(=O)c2ccc(C)cc2)CC1` is lower in “hERG current change (%, negative = inhibition) at 10uM” value: 5.02% for the first, 2.03% for the second.

Compared with `CC1(C)CC(=O)C=C(N2CCOCC2)C1`, `CC1(C)CC(N2CCOCC2)=CC(=[N+]2CCOCC2)C1.[I-]` is lower in “hERG current change (%, negative = inhibition) at 10uM” value: 15.6% for the first, 8.01% for the second.

Going from `CN(C)c1cccc(N=C2C=C(N3CCOCC3)CC(C)(C)C2)c1` to `COc1ccc(S(=O)(=O)N(Cc2ccccc2)c2ccccc2C(=O)N2CCOCC2)cc1`, the “hERG current change (%, negative = inhibition) at 10uM” value rises from -60.5% to -8.54%.

Compared with `COC(=O)c1sccc1Oc1ccc(F)cc1[N+](=O)[O-]`, `COc1ccc(OC)c(S(=O)(=O)N(C)CC(=O)N2CCN(c3ccccc3F)CC2)c1` is lower in “hERG current change (%, negative = inhibition) at 10uM” value: 1.74% for the first, -6.63% for the second.

First: Cc1ccc(S(=O)(=O)N(Cc2ccccc2)c2ccccc2C(=O)N2CCCCC2)cc1
Second: CCN1CCN(C(=O)c2ccccc2N(Cc2ccccc2)S(=O)(=O)c2ccc(C)cc2)CC1
The “hERG current change (%, negative = inhibition) at 10uM” value of the first is higher: -28.6% for the first, -53.2% for the second.

Going from `CCOC(=O)N1CCN(C(=O)c2ccccc2N(Cc2ccccc2)S(=O)(=O)c2ccc(OC)cc2)CC1` to `CN(C)CCN(C(=O)c1ccc2ccccc2c1)c1nc2cc3c(cc2s1)OCCO3.Cl`, the “hERG current change (%, negative = inhibition) at 10uM” value rises from -26.3% to 7.59%.

Compared with `Cc1ccc2nc(N(CCCN(C)C)C(=O)CN3C(=O)c4ccccc4C3=O)sc2c1.Cl`, `CN(C)CCN(C(=O)CN1C(=O)c2ccccc2C1=O)c1nc2cc3c(cc2s1)OCCO3.Cl` is lower in “hERG current change (%, negative = inhibition) at 10uM” value: -47.5% for the first, -53.8% for the second.

Compared with `CC(=O)N(CCN(C)C)c1nc2cc3c(cc2s1)OCCO3.Cl`, `CCN(CC)CCN(C(=O)CN1C(=O)c2ccccc2C1=O)c1nc2cc3c(cc2s1)OCO3.Cl` is lower in “hERG current change (%, negative = inhibition) at 10uM” value: 10.6% for the first, -17.8% for the second.

First: COCC(C)NC(=O)CCc1nnc(C2(c3ccc(Cl)cc3)CCC2)o1 (centres unmarked)
Second: O=C(O)CCC(=O)NNC(=O)c1cccc(Br)c1
The “hERG current change (%, negative = inhibition) at 10uM” value of the first is higher: 5.14% for the first, -0.791% for the second.
